The text below walks through data of ChEMBL document CHEMBL3433997, “St. Jude Leishmania screening dataset” (2016).

Common to all, as to assay type: functional
Assay [1] concerns the target Solute carrier family 2, facilitated glucose transporter member 1 (Homo sapiens) (UniProt P11166). Nature of the assay: ST_JUDE_LEISH: Cytotoxicity at 2uM final concentration against transgenic Leishmania Mexicana promastigotes LmGLUT1 that are glucose transport deficient and complemented with the human glucose transporter GLUT1. Activity is measured by DNA content using SYBR green in vitro.

Assay [2] addresses Hexose transporter 1 (Plasmodium falciparum) (UniProt O97467). The experiment in a line: ST_JUDE_LEISH: Cytotoxicity at 2uM final concentration against transgenic Leishmania Mexicana promastigotes LmPfHT that are glucose transport deficient and complemented with the Plasmodium falciparum hexose transporter. Activity is measured by DNA content using SYBR green in vitro.
The target of assay [3] is Glucose transporter (Leishmania mexicana) (UniProt O61059). The experiment in a line: ST_JUDE_LEISH: Cytotoxicity at 2uM final concentration against transgenic Leishmania Mexicana promastigotes LmGT2 that are glucose transport deficient and complemented with the L. Mexicana glucose transporter 2. Activity is measured by DNA content using SYBR green in vitro.

Chain of Solute carrier family 2, facilitated glucose transporter member 1 (Homo sapiens) (P11166 whole entry): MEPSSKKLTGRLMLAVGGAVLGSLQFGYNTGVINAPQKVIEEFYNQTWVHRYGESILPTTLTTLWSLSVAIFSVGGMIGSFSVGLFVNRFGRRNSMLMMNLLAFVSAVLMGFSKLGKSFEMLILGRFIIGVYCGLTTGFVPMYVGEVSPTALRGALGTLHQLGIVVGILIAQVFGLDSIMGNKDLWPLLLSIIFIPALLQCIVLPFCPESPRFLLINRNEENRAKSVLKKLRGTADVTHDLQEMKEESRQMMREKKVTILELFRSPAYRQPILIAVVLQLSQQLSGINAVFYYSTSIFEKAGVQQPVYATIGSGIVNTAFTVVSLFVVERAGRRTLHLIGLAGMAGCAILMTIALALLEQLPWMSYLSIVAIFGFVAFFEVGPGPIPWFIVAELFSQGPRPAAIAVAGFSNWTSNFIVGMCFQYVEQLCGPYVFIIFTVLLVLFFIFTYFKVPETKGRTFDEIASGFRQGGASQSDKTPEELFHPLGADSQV

`CC(=O)N(Cc1cccc(-c2ccc(CNCCc3ccccc3)cc2)c1)C1CCN(Cc2ccccc2)CC1`: the inhibition (commonly the drop in the measured response relative to a control, in per cent) in assay [1] came to 4.3%; in assay [2], 5.39%; in assay [3], 2.97%.
In the same order, the values of `CC(C)CNCc1ccc(-c2ccc(CN(C(=O)NC3CCCCC3)C3CCN(Cc4ccccc4)CC3)cc2)cc1` are 7.16%, 3.25% and 6.77%.
On the same counts, the results for `CN1CCC(COC(=O)C(O)(c2ccccc2)c2ccccc2)C1` (stereo not given) are 2.1%, -0.69% and -0.38%.
On the same counts, the results for `CC[C@H]1CN2CC[C@@H]1C[C@H]2[C@H](O)c1ccnc2ccc(Cl)cc12` are 2.97%, 3.95% and 3.25%.
As for `COC(=O)c1ccc(CC(C)NCC(O)c2cccc(C(F)(F)F)c2)c(Cl)c1` (stereo not given), the inhibition in assay [1] was found to be 2.55%; in assay [2] it was 2.18%; in assay [3], 3.39%.
